# PubChem BioAssay AID588335 (The Scripps Research Institute Molecular Screening Center, 2011)
# Among all 360,000 compounds or so, about 4,500 (1.2%) were called active. Cut-off read from the data, not from the text of the source: active = inhibition above about 30%; inactive = the rest. The list comes from a sample in which actives are over-represented; it also holds similar structures and randomly drawn compounds.
# Test: inhibition of GDH and TPI enzymes – biochemical, absorbance, full deck, artefact control for M. tuberculosis FBA inhibitor project, primary screen (AID 588335);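 note: 0% = DMSO wells and 100% = wells lacking the enzyme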
# Conditions: GDH-TPI coupled enzyme counterscreen, NADH absorbance; at 4.8 µM; hits give high values
row,Compound,inhibition
1,CCc1c(C)n([O-])c2c([n+]1=O)CCCCC2,6.72% (inactive)
2,CCN(CC(=O)NC(=O)NCc1ccccc1)Cc1nc2ccccc2c(=O)[nH]1,-1.22% (inactive)
3,CCOC(=O)c1nc(Nc2ccc(C(=O)OC)cc2)c2ccccc2n1,33.2% (active)
4,CC(C)(C)c1nnc2sc(SCC(O)=C(C#N)c3nc4ccccc4[nH]3)nn2c1=O,9.05% (inactive)
5,CC(Oc1ccccc1[N+](=O)[O-])C(=O)N/N=C/c1ccoc1 (stereo unspecified),5.72% (inactive)
6,CC(=O)c1sc(NC(=O)C2=NN(c3ccccc3)C(=O)CC2)nc1C,29.1% (inactive)
7,CCOc1ccc(NC(=O)CSc2nc3ccccc3c(=O)n2Cc2cccs2)cc1,6.55% (inactive)
8,Cc1ccccc1-n1cc(CNC(=O)CC2C(=O)NCCN2C/C=C/c2ccccc2)cn1 (stereo unspecified),-1.22% (inactive)
9,CCN(CC)CC(=O)Nc1nn(-c2ccccc2)nc1C(N)=O,-4.59% (inactive)
10,COc1cccc(C(=O)Nc2nnc(S(=O)(=O)N3CCCCC3)s2)c1,40.7% (active)
11,O=C(Nc1cc(F)ccc1F)c1ccc2c(=O)n3c(nc2c1)CCC3,5.36% (inactive)
12,Cc1ccc2c(c1)C1C[N+](C)(CC(=O)c3ccccc3)CCC1N2C(=O)c1ccccc1Cl (stereo unspecified),-8.62% (inactive)
13,CCOC(=O)c1ccccc1NS(=O)(=O)c1c(C)nc2sccn2c1=O,15% (inactive)
14,CC(c1ccco1)N(C(=O)c1ccc(S(=O)(=O)N2CCCCC2)cc1)c1ccccn1 (stereo unspecified),3.73% (inactive)
15,O=C(CCNC(=O)c1ccccc1)NN=Cc1ccc(Br)o1,8.77% (inactive)
16,Cc1ccc(NN=Nc2nc3c([nH]2)c(=O)n(C)c(=O)n3C)cc1,2.21% (inactive)
17,COc1ccc2[nH]c(=O)c(CNc3ccc(C)c(C)c3)cc2c1,7.26% (inactive)
18,CC(=O)N1C(C)c2ccccc2C(C)(C)CC12CCCCC2 (stereo unspecified),4.51% (inactive)

row,Compound,inhibition
1,CSc1ccccc1NC(=O)c1cc(Cl)sc1Cl,-10.3% (inactive)
2,CCC(=O)c1ccc(OC(=O)/C=C/c2cc(OC)c(OC)c(OC)c2)cc1,14.9% (inactive)
3,O=c1[nH]c2c(c(=O)n1-c1ccccc1)CCO2,6.88% (inactive)
4,CN(CC1CCCO1)S(=O)(=O)c1ccc(C(=O)Nc2ccc(F)cc2)cc1 (stereo unspecified),4.12% (inactive)
5,O=C(CN1C(=O)NC2(CCCCCC2)C1=O)Nc1ccc([N+](=O)[O-])cc1,22.4% (inactive)
6,CCN(C(=O)COC(=O)c1cc(S(=O)(=O)N2CCc3ccccc32)ccc1OC)C1CCS(=O)(=O)C1 (stereo unspecified),-2.55% (inactive)
7,Cc1cn(C2CC(O)C(CO)O2)c(=O)n(CCCc2ccccc2)c1=O (stereo unspecified),-7.8% (inactive)
8,COc1ccc(/C=C(/NC(=O)c2ccco2)C(=O)Nc2ccc(C(C)=O)cc2)cc1,33.5% (active)
9,O=C(CN1CCN(S(=O)(=O)c2cc(Cl)ccc2Cl)CC1)c1ccc(O)c(O)c1,18.1% (inactive)
10,CC(N=Cc1nc(-c2ccccc2)oc1O)c1ccccc1 (stereo unspecified),46.8% (active)
11,COC(=O)N/N=C/c1ccc(-c2ccc(Cl)c(Cl)c2)o1,31.5% (active)
12,CC(C)(C)c1ccc(NC(=O)COC(=O)CCc2nc3ccccc3c(=O)[nH]2)cc1,3.69% (inactive)
13,COc1ccc(C(=O)CCC(=O)Nc2cccnc2)c(OC)c1,-6.9% (inactive)
14,Cc1ccc(Cn2c(NC(=O)c3ccco3)nc3ccccc32)cc1,37.1% (active)
15,COc1cc(/C=N\Nc2nc(-c3cccs3)c(NC(C)=O)s2)ccc1O,34.8% (active)
16,O=c1cccc(-c2ccc(Br)cc2)o1,17.6% (inactive)
17,CCOC(=O)CN(C(=O)CN1CCOCC1)c1ccc(Br)cc1,9.62% (inactive)
18,COc1ccc(S(=O)(=O)N2CCCC2CNC(=O)C(=O)NC2CC2)cc1 (stereo unspecified),-18% (inactive)
